Reference: PubChem BioAssay
For part of these data: Results with a measured potency or affinity are listed apart. The source made the active and inactive calls.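 The calls were made as follows, unless noted: active = dose curve with midpoint inside tested range, moderate steepness, plateau gap beyond fit error, low compound glow and bead-link interference; inactive = the rest.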

Key:
[1] = biological target: Cell division control protein 42 homolog (Homo sapiens) (UniProt P60953); experiment: activated mutant Cdc42 GTP-binding inhibitors, dose response, biochemical, multiplex bead flow cytometry, Bodipy-FL-GTP (AID 1333;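 active = fitted half-maximal concentration within the tested dose range, moderate curve steepness, a statistically real signal drop, and little compound fluorescence or tag-binding interference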)
[2] = biological target: Cell division control protein 42 homolog (Homo sapiens) (UniProt P60953); experiment: wildtype Cdc42 GTP-binding inhibitors, dose response, biochemical, multiplex bead flow cytometry, Bodipy-FL-GTP (AID 1334;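 active = fitted half-maximal concentration within the tested range, moderate curve steepness, significant signal drop, and little compound fluorescence or bead-linkage interference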); details: bead-based flow cytometry, Bodipy-FL-GTP binding to GST-Cdc42; at 100 µM (top of the series) unless noted
[3] = biological target: GTPase HRas (Homo sapiens) (UniProt P01112); experiment: inhibitors of GTP binding to wildtype Ras, dose response, biochemical, multiplex bead flow cytometry (AID 1335;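 active = fitted half-maximal concentration within 10 nM to 100 µM, steepness 0.5 to 2, significant signal drop, low assay interference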); details: bead-based flow cytometry, Bodipy-GTP binding to GST-Ras; at 100 µM (top of the series) unless noted
[4] = test system: Ras-related protein Rab-7a (dog), GTP binding; experiment: Rab7 GTP binding inhibitors, potency, dose response, biochemical, wildtype, multiplex bead flow cytometry (AID 1336; call rule not given here)
[5] = biological target: Ras-related C3 botulinum toxin substrate 1 (Homo sapiens) (UniProt P63000); experiment: wildtype Rac1 GTP binding inhibitors, dose response, biochemical, multiplex bead flow cytometry (AID 1340); details: GST-Rac1 beads, Bodipy-FL-GTP binding; at 100 µM (top of the series) unless noted
[6] = biological target: GTPase HRas (Homo sapiens) (UniProt P01112); experiment: activated Ras mutant GTP binding inhibitors, dose response, biochemical, multiplex bead flow cytometry (AID 1341;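 active = dose-response curve with midpoint inside the tested range, moderate steepness, significant amplitude and little compound fluorescence or bead-attachment interference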;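 also: GST-tagged constitutively activated Ras mutant immobilized on beads and multiplexed with other GTPases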)

Chain of Cell division control protein 42 homolog (Homo sapiens) (P60953 whole entry, looked up): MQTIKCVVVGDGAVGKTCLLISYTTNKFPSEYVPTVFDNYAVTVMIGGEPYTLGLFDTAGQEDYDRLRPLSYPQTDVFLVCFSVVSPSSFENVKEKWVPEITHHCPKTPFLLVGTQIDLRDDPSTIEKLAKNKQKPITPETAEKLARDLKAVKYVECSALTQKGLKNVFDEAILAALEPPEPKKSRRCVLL
Chain of GTPase HRas (Homo sapiens) (P01112 whole entry, looked up): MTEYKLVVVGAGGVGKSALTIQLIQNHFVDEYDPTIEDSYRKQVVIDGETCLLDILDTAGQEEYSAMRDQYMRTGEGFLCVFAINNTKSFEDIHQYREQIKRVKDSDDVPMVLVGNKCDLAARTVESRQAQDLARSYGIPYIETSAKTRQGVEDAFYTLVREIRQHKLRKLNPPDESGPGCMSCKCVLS

| Compound | outcome [1] | fluorescence, percent of control (lower = inhibition) [2] | GTP binding, percent of control [3] | outcome [4] | GTP binding signal, raw median fluorescence (lower = inhibition) (MCF (arbitrary fluorescence units)) [5] | outcome [6] |
| --- | --- | --- | --- | --- | --- | --- |
| COc1ccc(S(=O)(=O)N2CCN(CC(=O)Nc3cc(C(F)(F)F)ccc3Cl)CC2)cc1 | inactive | 84.2% | 153% | inactive | 182 | inactive |
| O=C1c2ccccc2-n2c1nc1ccccc1c2=O | inactive | 35.1% | 78.8% | inactive | 204 | inactive |
| O=C(O)c1c(C(F)(F)F)ccnc1SCc1ccccc1 | inactive | 62% | 228% | inactive | 55.9 | inactive |
| CCOC(=O)N1CCN(/C=C(\C#N)c2nc3ccccc3s2)CC1 | inactive | 80.8% | 92.3% | inactive | 240 | inactive |
| O=S1(=O)N=C(N=Nc2c(O)[nH]c3ccccc23)c2ccccc21 | inactive | 27.7% | 62.5% | inactive | 129 | inactive |
| O=C(C#Cc1ccccn1)c1ccc([N+](=O)[O-])cc1 | inactive | 51% | 162% | inactive | 56.2 | inactive |
| O=C(c1nnsc1S(=O)(=O)c1ccc(Cl)cc1)N1CCOCC1 | inactive | 39.7% | 77.4% | inactive | 289 | inactive |
| COC(=O)c1cc(NC(=O)c2cccc(Cl)c2)c(=O)oc1/C=C/Nc1cc(C)cc(C)c1 | inactive | 193% | 237% | inactive | 563 | inactive |
| CCOC(=O)c1ccc(Nc2nc(C(=O)OCC)nc3ccccc23)cc1 | inactive | 66.3% | 128% | inactive | 159 | inactive |
| O=C(CCNS(=O)(=O)c1cccc2nsnc12)N1CCN(c2ccccn2)CC1 | inactive | 52.4% | 64.7% | inactive | 203 | inactive |
| O=C(CSc1ncnc2scc(-c3ccccc3)c12)N1CCN(Cc2ccc3c(c2)OCO3)CC1 | inactive | 45.2% | 63.6% | inactive | 196 | inactive |
| CCN(CC)c1ccc2c(c1)oc(=O)c1c(Cl)cc(=O)oc12 | inactive | 29% | 72.6% | inactive | 226 | inactive |
| O=C(O)/C=C/c1cn(Cc2ccccc2)nc1-c1ccccc1 | inactive | 101% | 72.4% | inactive | 175 | inactive |
| O=C(O)c1ccc(CSCc2ccccc2)o1 | inactive | 62.4% | 91.5% | inactive | 41.9 | inactive |
| OCCC1CN(Cc2cccc(O)c2)CCN1CCc1ccccc1 (stereo not given) | inactive | 40.6% | 90.6% | inactive | 342 | inactive |
| Cc1ccc(OCCn2cc(C(=O)O)c3ccccc32)cc1 | inactive | 45.4% | 96.7% | inactive | 280 | inactive |
| NOC(=O)c1cccnc1SCCc1ccccc1 | inactive | 45.9% | 125% | inactive | 63 | inactive |
| O=c1c2ccccc2nc2ccc(NCc3ccco3)nn12 | inactive | 31.4% | 71.8% | inactive | 196 | inactive |
| O=C(Nn1cc(C(=O)N2CCN(c3ccccc3F)CC2)c2ccccc2c1=O)c1cnccn1 | inactive | 98.6% | 156% | inactive | 197 | inactive |
| Cc1nc2nc(SCC(=O)O)nn2c(C)c1Cc1c(F)cccc1Cl | inactive | 28.4% | 75.3% | inactive | 221 | inactive |
| Cc1ccc(OCCn2c(SCCC(=O)O)nc3ccccc32)cc1 | inactive | 61.3% | 88.9% | inactive | 34.5 | inactive |
| Cc1cc(NCc2ccccn2)n2c(nc3ccccc32)c1C#N | inactive | 42.7% | 87.9% | inactive | 192 | inactive |
| COC(CNC(=O)C1CCCN1C(=O)OCc1ccccc1)OC (stereo not given) | inactive | 46.2% | 90.5% | inactive | 333 | inactive |
| CCc1ccc(OCc2cccc(C(=O)O)c2)cc1 | inactive | 58.6% | 87.5% | inactive | 32.6 | inactive |
| O=c1[nH]c(=O)c2nnc(N/N=C\c3ccc(O)cc3)nc2[nH]1 | inactive | 32.2% | 69.1% | inactive | 147 | inactive |
| COc1ccc(OC)c(CNCc2sc(C(=O)O)cc2C)c1 | inactive | 59.9% | 81.9% | inactive | 32.8 | inactive |
| COc1ccc(/C=N/NC(=S)Nc2cc(S(=O)(=O)N3CCOCC3)ccc2N2CCOCC2)cc1O | inactive | 65.8% | 80.8% | inactive | 0 | inactive |
| COc1cc(NC(=O)c2cccs2)c(OC)cc1NC(=O)CCC(=O)Nc1ccc2ncccc2c1 | inactive | 30.9% | 69.1% | inactive | 196 | inactive |
| CCOC(=O)c1nc(Nc2ccc(C(=O)OC)cc2)c2ccccc2n1 | inactive | 43.9% | 115% | inactive | 128 | inactive |
| CC1(C)Cc2c(sc(NC(=O)c3ccc(Br)o3)c2C#N)CO1 | inactive | 49.4% | 62.3% | inactive | 212 | inactive |
